Some test systems named below: NCI-H226 lung; NCI-H322M lung; HOP-62 NSCLC; NCI-H460 lung; HOP-92 NSCLC; NCI-H522 lung; A549/ATCC NSCLC; 786-0 renal; COLO 205 colon; DU-145 prostate; K-562 leukemia; MALME-3M melanoma; MDA-MB-231 breast; RXF 393 renal; SF-268 CNS; SF-295 CNS; SF-539 CNS; UACC-257 melanoma; M14 melanoma.
Common to all, as to test: NCI-60 one-dose screen, 48 h (100 = growth as untreated, 0 = no growth, -100 = all killed)
What all share (details): 10 µM unless noted

Our source for the growth values is PubChem BioAssay (NCI).

Compounds without any hit were thinned out: in the full panel of roughly 83,000, 20% have a hit.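 Activity criterion: percent growth below 10, measured after cells in 96-well plates were exposed to a single compound concentration for 48 hours.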 A number with no mark means an inactive call. Calls of active or inactive are those of the source.

Take `CCCCOC(=O)c1c(C)[nH]c(/C=C2\N=C(c3ccc[nH]3)C=C2OC)c1C`: the growth is -0.091% (active) in the experiment with NCI-H226 lung; -10.5% (active) with NCI-H322M lung; 2.13% (active) with HOP-62 NSCLC; 6.62% (active) in the experiment on NCI-H460 lung; -17% (active) with HOP-92 NSCLC; -41.3% (active) in the experiment with NCI-H522 lung. The growth with A549/ATCC NSCLC is -9.07% (active); in the experiment with 786-0 renal, -32.6% (active); with COLO 205 colon it was -29.2% (active); in the experiment with DU-145 prostate, 18.5%; with K-562 leukemia it was 9.48% (active); in the experiment with MALME-3M melanoma, -56.5% (active). Moreover, the growth in the experiment with MDA-MB-231 breast was -49.7% (active); with RXF 393 renal it was -12.6% (active); in the experiment with SF-268 CNS, 19.9%; with SF-295 CNS, -61.9% (active); in the experiment on SF-539 CNS, -36.2% (active); in the experiment with UACC-257 melanoma, -12% (active). Moreover, the growth in the experiment with M14 melanoma is -18.6% (active).

For `Oc1c(CNCCNCc2cc(Cl)cc(Cc3ccccc3)c2O)cc(Cl)cc1Cc1ccccc1`, the growth with NCI-H226 lung was 9.76% (active); in the experiment on NCI-H322M lung, 23.4%; with HOP-62 NSCLC it was 19.4%; with NCI-H460 lung, 8.13% (active); in the experiment on HOP-92 NSCLC, 45.1%; in the experiment on NCI-H522 lung, 43.7%. The growth in the experiment with A549/ATCC NSCLC is 13.9%; in the experiment with 786-0 renal, -3.97% (active); with COLO 205 colon it was 8.84% (active); in the experiment with DU-145 prostate, 24.2%; in the experiment with K-562 leukemia it was 13.2%; in the experiment with MALME-3M melanoma, 8.23% (active). Further, the growth in the experiment on MDA-MB-231 breast is 36.2%; with RXF 393 renal it was 17.6%; in the experiment with SF-268 CNS, 18.6%; in the experiment on SF-295 CNS, 0.247% (active); with SF-539 CNS, 2.22% (active); in the experiment with UACC-257 melanoma, 16%. Besides, the growth with M14 melanoma is 2.36% (active).

As for `CC1Cc2c(Cl)ncnc2N(C)c2ccc(O)cc21` (stereo not given), the growth is 82.2% in the experiment with NCI-H226 lung; 44.2% in the experiment with NCI-H322M lung; 53.8% in the experiment on HOP-62 NSCLC; 84.3% in the experiment on NCI-H460 lung; 85.1% in the experiment with HOP-92 NSCLC; 92.5% in the experiment with NCI-H522 lung. Besides, the growth with A549/ATCC NSCLC was 28.4%; with 786-0 renal, -3.93% (active); in the experiment on COLO 205 colon, 91.7%; in the experiment with DU-145 prostate it was 108%; in the experiment on K-562 leukemia it was 89.6%; in the experiment on MALME-3M melanoma, 53.4%. The growth is 21.1% in the experiment on MDA-MB-231 breast; 32.1% in the experiment on RXF 393 renal; 29.1% in the experiment with SF-268 CNS; 49.7% in the experiment on SF-295 CNS; 34.6% with SF-539 CNS; 33.9% with UACC-257 melanoma. Besides, the growth in the experiment on M14 melanoma is 21.9%.

On to `Cc1ccccc1-n1nnc(C(=O)Nc2nc3ccc(F)cc3s2)c1C`, for which the growth is 48.4% in the experiment with NCI-H226 lung; 71.2% with NCI-H322M lung; 86% with HOP-62 NSCLC; 65.7% with NCI-H460 lung; 55.7% with HOP-92 NSCLC; 66.4% in the experiment on NCI-H522 lung. Moreover, the growth was 64.5% with A549/ATCC NSCLC; 76.2% with 786-0 renal; 80.5% in the experiment with COLO 205 colon; 66.9% with DU-145 prostate; 35.3% in the experiment on K-562 leukemia; 50.6% with MALME-3M melanoma. For the same compound, the growth in the experiment with MDA-MB-231 breast was 82%; with RXF 393 renal, 65.6%; in the experiment with SF-268 CNS it was 73%; in the experiment with SF-295 CNS, 60.5%; in the experiment with SF-539 CNS it was 79.9%; in the experiment with UACC-257 melanoma, 55.7%. In the experiment on M14 melanoma, the growth was 49.3%.

Take `COc1cc2c(=O)[nH]c3cc([N+](=O)[O-])ccc3c2cc1[N+](=O)[O-]`: the growth in the experiment on NCI-H226 lung was 45%; with NCI-H322M lung, 60.8%; with HOP-62 NSCLC, 85.5%; in the experiment with NCI-H460 lung it was 14%; with HOP-92 NSCLC, 45.9%; in the experiment on NCI-H522 lung, 28.7%. In addition, the growth in the experiment on A549/ATCC NSCLC is 40.5%; in the experiment on 786-0 renal, 70.1%; in the experiment with COLO 205 colon, 56.6%; with DU-145 prostate, 73.4%; in the experiment on K-562 leukemia it was 49.2%; in the experiment on MALME-3M melanoma it was 50.3%. Moreover, the growth is 56% in the experiment with MDA-MB-231 breast; 72.2% with RXF 393 renal; 63.7% in the experiment with SF-268 CNS; 47.9% in the experiment with SF-295 CNS; 45% in the experiment with SF-539 CNS; 41.7% in the experiment with UACC-257 melanoma. In the experiment on M14 melanoma, the growth was 76.4%.

As for `O=C(NCCO)c1cccnc1`, the growth in the experiment with NCI-H226 lung was 92.7%; in the experiment with NCI-H322M lung, 95.9%; with HOP-62 NSCLC it was 91.9%; in the experiment with NCI-H460 lung, 98.9%; in the experiment on HOP-92 NSCLC, 82.7%; in the experiment on NCI-H522 lung, 73%. Also, the growth was 88.5% with A549/ATCC NSCLC; 97% in the experiment on 786-0 renal; 105% with COLO 205 colon; 109% in the experiment on DU-145 prostate; 95.2% in the experiment with K-562 leukemia; 105% in the experiment with MALME-3M melanoma. The growth with MDA-MB-231 breast is 112%; in the experiment with RXF 393 renal, 112%; in the experiment with SF-268 CNS it was 100%; with SF-295 CNS, 101%; in the experiment with SF-539 CNS, 101%; in the experiment on UACC-257 melanoma, 87.7%. The growth in the experiment on M14 melanoma is 104%.

For the compound `Cc1cc(C)c(O)c(CNCCCNCc2cc(C)cc(C)c2O)c1`, the growth was 91.4% with NCI-H226 lung; 45.7% in the experiment with NCI-H322M lung; 74.9% in the experiment on HOP-62 NSCLC; 40.7% in the experiment with NCI-H460 lung; 40.5% with HOP-92 NSCLC; 42.4% in the experiment with NCI-H522 lung. Further, the growth with A549/ATCC NSCLC is 78.8%; in the experiment with 786-0 renal it was 80%; in the experiment on COLO 205 colon it was 9.05% (active); with DU-145 prostate, 87.8%; in the experiment on K-562 leukemia, 15.3%; in the experiment on MALME-3M melanoma it was -65.9% (active). Moreover, the growth in the experiment on MDA-MB-231 breast was 35.8%; in the experiment on RXF 393 renal it was 47.9%; with SF-268 CNS it was 74.7%; in the experiment on SF-295 CNS, 30.3%; in the experiment with SF-539 CNS, -11.8% (active); in the experiment on UACC-257 melanoma, 4.87% (active). In the experiment on M14 melanoma, the growth was -65.8% (active).

In the case of `N#Cc1ccc(-c2ccc(COc3ccc(CC4SC(=O)NC4=O)cc3)cc2)cc1` (stereo not given), the growth with NCI-H226 lung is 86.5%; in the experiment with NCI-H322M lung it was 89.7%; in the experiment on HOP-62 NSCLC it was 67.1%; with NCI-H460 lung, 69.5%; with HOP-92 NSCLC, 66.8%; in the experiment with NCI-H522 lung, 43.8%. The growth with A549/ATCC NSCLC is 48.1%; in the experiment on 786-0 renal it was 83%; in the experiment on COLO 205 colon, 103%; with DU-145 prostate, 92.6%; in the experiment with K-562 leukemia, 28.3%; in the experiment on MALME-3M melanoma, 59.5%. Besides, the growth with MDA-MB-231 breast is 71.2%; in the experiment on RXF 393 renal, 97.5%; with SF-268 CNS it was 63.6%; in the experiment with SF-295 CNS, 50.3%; with SF-539 CNS, 65.5%; in the experiment on UACC-257 melanoma it was 84.9%. In addition, the growth in the experiment on M14 melanoma was 73.4%.

As to `CCCCOC(=O)c1cccc([N+](=O)[O-])c1`, the growth in the experiment with NCI-H226 lung was 104%; with NCI-H322M lung it was 106%; with HOP-62 NSCLC it was 109%; in the experiment with NCI-H460 lung, 107%; with HOP-92 NSCLC, 99.8%; in the experiment on NCI-H522 lung it was 92.7%. The growth was 107% with A549/ATCC NSCLC; 112% with 786-0 renal; 115% in the experiment on COLO 205 colon; 117% in the experiment on DU-145 prostate; 144% in the experiment with K-562 leukemia; 117% in the experiment with MALME-3M melanoma. In addition, the growth is 121% in the experiment on MDA-MB-231 breast; 111% in the experiment on RXF 393 renal; 110% with SF-268 CNS; 101% in the experiment on SF-295 CNS; 105% in the experiment with SF-539 CNS; 93.6% in the experiment with UACC-257 melanoma. Further, the growth in the experiment with M14 melanoma was 105%.

With `c1coc2occoc=2o1`, the growth is 97.2% with NCI-H226 lung; 110% in the experiment with NCI-H322M lung; 94.7% in the experiment on HOP-62 NSCLC; 113% in the experiment with NCI-H460 lung; 85.8% with HOP-92 NSCLC; 91.7% with NCI-H522 lung. The growth in the experiment on A549/ATCC NSCLC is 97%; in the experiment with 786-0 renal it was 102%; with COLO 205 colon, 122%; in the experiment on DU-145 prostate, 111%; in the experiment with K-562 leukemia, 99.1%; in the experiment on MALME-3M melanoma, 103%. Further, the growth was 108% in the experiment with MDA-MB-231 breast; 117% in the experiment on RXF 393 renal; 105% in the experiment on SF-268 CNS; 99.1% with SF-295 CNS; 95.2% in the experiment on SF-539 CNS; 106% in the experiment on UACC-257 melanoma. Besides, the growth in the experiment on M14 melanoma was 101%.
